# NOMO-1 viab – STK33 inhibitor candidate reducing NOMO-1 cell viability; inhibition, % (test concentration not listed); NOMO-1 AML viability, CellTiter-Glo luminescence, 72 h; AID 2330; actives 7.5% (n = 37,000); in the data active = inhibition above about 80%; inconclusive = no clear call, values can overlap the other calls
# PD-1 reversal – reversal of PD-1 mediated T-cell inhibition; 29,000 tested, under 10 active; primary human CD4 T cells, PD-L1 beads, CellTiter-Glo 96 h; activation, % (test concentration not listed); AID 2316; call rule not given here;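 also: 0% = median vehicle wells and 100% = positive control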
# Shh pathway inh – Sonic Hedgehog pathway inhibition. Shh-LIGHT2 Gli-luciferase reporter, 30 h. inhibition, % (concentration not given with the values). AID 2313. actives 2.1% (n = 22,000);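 active = mean inhibition across valid replicates above about 65%, limit read from the data; inconclusive = mean under the limit, yet half or more replicates past it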;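 also: pathway switched on by Shh-conditioned medium diluted 1 in 25 in low serum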
# MITF inh – MITF inhibition. inhibition, % (no concentration beside the values). AID 2240. actives 0.28% (n = 37,000). TRPM1 promoter luciferase, luminescence, 24 h; in the data active = inhibition above about 85%; inconclusive = no clear call, values can overlap the other calls; inactive = below about 68%;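 also: human melanocyte line stably carrying TRPM1 promoter luciferase reporter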
# The depositor's hits bear a star; u = inconclusive; x = no result given. Only some compounds are listed: those with a hit (about 8.1% of all), similar ones and a draw of the others.
SMILES,NOMO-1 viab,PD-1 reversal,Shh pathway inh,MITF inh
C[C@@H]1CCCCO[C@H](CN(C)Cc2ccc(C(F)(F)F)cc2)[C@@H](C)CN([C@H](C)CO)C(=O)c2cc(NC(=O)CCCCCC(=O)Nc3ccccc3N)ccc2O1,131*,-1,x,46
c1ccc(C(c2ccccc2)N2CCC2)cc1,19,1,-11,-10
Cc1sc2ncn(CC(=O)NCc3ccco3)c(=O)c2c1C,21,-3,x,2
C[C@@H]1CN([C@H](C)CO)C(=O)Cc2cc(N(C)C)ccc2O[C@@H]1CN(C)Cc1ccc(Oc2ccccc2)cc1,118*,-3,-13,10
Cc1csc2sc(-c3ccnc(SCc4ccccc4)n3)c(C)c12,-2,1,-2,-5
C[C@@H]1CN([C@H](C)CO)C(=O)Cc2cc(NC(=O)Cc3cn(C)c4ccccc34)ccc2O[C@@H]1CN(C)Cc1ccc(-c2ccccc2)cc1,110*,-5,1,26
Cc1ccc2nc(S/C=C/C(=O)c3ccccc3)[nH]c2c1,123*,-33,48,69
Cc1noc(C)c1NC(=O)N(C)C[C@@H]1Oc2c(NS(=O)(=O)c3c(C)noc3C)cccc2C(=O)N([C@@H](C)CO)C[C@@H]1C,-3,0,-6,-4
C[C@H](CO)N1C[C@H](C)[C@H](CN(C)S(=O)(=O)c2ccc(F)cc2)Oc2c(NC(=O)NC3CCCCC3)cccc2C1=O,71,-2,93*,51
C[C@H]1CN([C@@H](C)CO)C(=O)c2cccc(NC(=O)Nc3cccc4ccccc34)c2O[C@H]1CN(C)Cc1ccncc1,15,x,32,3
COC(=O)c1ccc(NC(=O)CNS(=O)(=O)c2c(C)cc(C)cc2C)cc1,6,-2,x,8
C[C@H](CO)N1C[C@H](C)[C@H](CN(C)Cc2ccc3c(c2)OCO3)Oc2ccc(NC(=O)CCCCCC(=O)Nc3ccccc3N)cc2CC1=O,132*,0,x,30
COc1ccc(S(=O)(=O)N(C)C[C@H]2Oc3ccc(NS(=O)(=O)c4ccc(C)cc4)cc3CC(=O)N([C@@H](C)CO)C[C@H]2C)cc1,33,2,0,-13
C[C@@H]1CN([C@@H](C)CO)C(=O)c2cc(NS(=O)(=O)c3ccc(Cl)cc3)ccc2O[C@@H]1CN(C)Cc1ccc(-c2ccccc2)cc1,123*,0,-6,37
C[C@H](CO)N1C[C@H](C)[C@H](CN(C)Cc2ccc(Cl)c(Cl)c2)Oc2ccc(NC(=O)c3ccncc3)cc2C1=O,22,-2,86*,15
C[C@@H]1CN([C@H](C)CO)C(=O)Cc2cc(NC(=O)CCCCCC(=O)Nc3ccccc3N)ccc2O[C@@H]1CN(C)Cc1ccc(C(F)(F)F)cc1,141*,-1,x,-9
C[C@@H]1CCCCO[C@@H](CN(C)Cc2ccc3c(c2)OCO3)[C@@H](C)CN([C@H](C)CO)C(=O)c2cc(NC(=O)Nc3ccc(C(F)(F)F)cc3)ccc2O1,113*,-2,x,8
CCSc1nnc2nc3c4ccccc4c4ccccc4c3nn12,0,0,-13,26
C[C@@H]1CN([C@H](C)CO)C(=O)c2cccc(NC(=O)c3ccncc3)c2O[C@@H]1CN(C)C(=O)Nc1ccc2c(c1)OCO2,26,0,-9,-6
O=C(CC1(O)C(=O)N(Cc2ccccc2)c2ccc(Cl)cc21)c1ccncc1 (stereo unspecified),117*,-5,x,16
Cc1cc(C(=O)Nc2cccc3c2O[C@@H](CN(C)Cc2ccc(Oc4ccccc4)cc2)[C@H](C)CN([C@@H](C)CO)C3=O)n(C)n1,102*,-8,-35,53
O=C(CCCN1C(=O)c2ccccc2C1=O)Nc1ccc(Cl)c(Cl)c1,-4,1,x,-17
C[C@@H]1CN([C@@H](C)CO)C(=O)Cc2cc(NS(=O)(=O)c3ccc(Cl)cc3)ccc2O[C@@H]1CN(C)Cc1ccc(Cl)c(Cl)c1,124*,-2,14,13
C[C@H]1CN([C@@H](C)CO)C(=O)Cc2cc(NS(C)(=O)=O)ccc2O[C@@H]1CN(C)C(=O)Nc1ccc(C(F)(F)F)cc1,0,-1,-7,-2
C[C@H]1CN([C@@H](C)CO)C(=O)Cc2cc(NS(=O)(=O)c3ccc(Cl)cc3)ccc2O[C@H]1CN(C)Cc1ccc(Oc2ccccc2)cc1,78,x,3,-4
SMILES,NOMO-1 viab,PD-1 reversal,Shh pathway inh,MITF inh
Cc1ccc2ccc(S(=O)(=O)NCc3ccccn3)cc2c1,6,x,x,-23
C[C@@H]1CN([C@@H](C)CO)C(=O)c2cc(NS(C)(=O)=O)ccc2O[C@@H]1CN(C)Cc1ccc(Oc2ccccc2)cc1,1,-1,7,4
C[C@@H]1CN([C@@H](C)CO)C(=O)c2cc(NC(=O)C3CCCCC3)ccc2O[C@H]1CN(C)Cc1ccc(Oc2ccccc2)cc1,100*,-1,25,28
C=CC(C)(O)CC(/C=C(\C)CC(/C=C(\C)CCC=C(C)C)OC(C)=O)OC(C)=O (stereo unspecified),98*,-1,-5,1
C[C@H](CO)N1C[C@H](C)[C@H](CN(C)Cc2ccc(-c3ccccc3)cc2)Oc2ccc(NS(=O)(=O)c3ccc(Cl)cc3)cc2C1=O,114*,0,29,14
Cc1ccc(S(=O)(=O)N(C)C[C@@H]2Oc3c(NC(=O)C4CCCCC4)cccc3C(=O)N([C@@H](C)CO)C[C@@H]2C)cc1,8,-1,104*,7
Cc1ccc(S(=O)(=O)N(C)C[C@H]2Oc3ccc(NC(=O)Nc4ccc(C(F)(F)F)cc4)cc3C(=O)N([C@@H](C)CO)C[C@H]2C)cc1,119*,-2,46,100*
C[C@@H]1CCCCO[C@@H](CN(C)Cc2ccc3c(c2)OCO3)[C@@H](C)CN([C@H](C)CO)C(=O)c2cc(NC(=O)Nc3ccc4c(c3)OCO4)ccc2O1,50,1,68*,9
C[C@H]1CN([C@@H](C)CO)C(=O)c2cc(NC(=O)Nc3ccc4c(c3)OCO4)ccc2O[C@@H]1CN(C)C(=O)Nc1ccc2c(c1)OCO2,6,2,-7,-2
Cc1ccc(S(=O)(=O)Nc2ccc3c(c2)C(=O)N([C@H](C)CO)C[C@@H](C)[C@H](CN(C)C(=O)NC2CCCCC2)O3)cc1,34,0,-22,3
C[C@H](CO)N1C[C@H](C)[C@@H](CN(C)C(=O)Nc2cccc3ccccc23)Oc2c(NC(=O)CCCCCC(=O)Nc3ccccc3N)cccc2C1=O,14,2,x,16
C[C@H](CO)N1C[C@H](C)[C@H](CN(C)Cc2ccc(C(=O)Nc3ccccc3N)cc2)Oc2c(NC(=O)c3ccncc3)cccc2C1=O,51,-3,x,-10
COc1ccc(S(=O)(=O)N(C)C[C@H]2Oc3c(NC(=O)Nc4ccc(C(F)(F)F)cc4)cccc3C(=O)N([C@@H](C)CO)C[C@H]2C)cc1,121*,-6,-62,39
C[C@@H]1CN([C@@H](C)CO)C(=O)c2cccc(NC(=O)c3ccc(-c4nccs4)cc3)c2O[C@H]1CN(C)CC1CCCCC1,109*,-3,17,46
OC(c1ccccc1)c1oc2ccccc2c1-c1cnn(-c2ccccc2)c1 (stereo unspecified),112*,-13,98*,70
COc1ccc(/C=C2/C(=O)C(C)(C(C)C)CCC2C)cc1 (stereo unspecified),94*,1,-20,-26

# Screens as filed in PubChem.
